Assay [1] can be described thus: ATG_PBREM_CIS: Attagene CIS-FACTORIAL HepG2 Assay for human Phenobarbital-responsive Enhancer Module (PBREM) (AID 2282955). To be noted: HepG2 PBREM cis-reporter, Attagene multiplexed transcription; actives raise or lower the signal. The procedure, abridged: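 Transfected liver-derived HepG2 cells exposed 24 h; PBREM reporter transcript quantified via RT-PCR and capillary electrophoresis, with activity in either direction referenced to DMSO.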

Assay [2] deals with Paired box protein Pax-6 (Homo sapiens) (UniProt P26367). Description: ATG_Pax6_CIS: Attagene CIS-FACTORIAL HepG2 Assay for human Paired Box 6 (PAX6) (AID 2282956). The conditions noted are these: HepG2 CIS-FACTORIAL PAX6 reporter transcription, RNA readout; actives raise or lower the signal. The procedure, abridged:
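HepG2 cells transiently transfected with cis-promoter-driven multiplexed reporter units sensing endogenous transcription factor activity; 24 h chemical exposure. Reporter mRNA quantified by RT-PCR, 6-FAM labelling, HpaI digestion and capillary electrophoresis; bidirectional fit versus DMSO baseline.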

The nature of assay [3]: ATG_PXRE_CIS: Attagene CIS-FACTORIAL HepG2 Assay for human Pregnane X Receptor Element (PXRE) (AID 2282957). The conditions noted are these: HepG2 Attagene CIS-FACTORIAL PXRE reporter, mRNA; actives raise or lower the signal. The procedure, abridged:
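Cells: HepG2, transiently transfected reporter units under cis promoter control. Exposure: 24 h. Detection: reporter mRNA via RT-PCR/CE fluorescence; bidirectional fitting, DMSO-referenced.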

Assay [4] is described as follows: ATG_Sox_CIS: Attagene CIS-FACTORIAL HepG2 Assay for human SRY-box transcription factor (SOX) (AID 2282960). To be noted: HepG2 Attagene cis-factorial SOX reporter, mRNA; actives raise or lower the signal. The procedure, abridged:
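Gain- or loss-of-signal endpoint, fitted bidirectionally with DMSO as negative control. Based on reporter mRNA from transfected HepG2 cells harvested 24 h post-treatment and quantified via RT-PCR and capillary electrophoresis.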

Assay [5] addresses Transcription factor Sp1 (Homo sapiens) (UniProt P08047). In words: ATG_Sp1_CIS: Attagene CIS-FACTORIAL HepG2 Assay for human Specificity Protein 1 (Sp1) (AID 2282961). To be noted: HepG2 Sp1 cis-reporter transcription, actives raise or lower the signal. In short, it runs like this: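 Endpoint reflects endogenous Sp1 transcriptional activity, not an exogenous fusion protein: HepG2 cells with transfected cis-regulated reporters, 24 h dosing, RT-PCR/capillary electrophoresis mRNA read-out, DMSO-normalised bidirectional fit.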

The nature of assay [6]: ATG_SREBP_CIS: Attagene CIS-FACTORIAL HepG2 Assay for human Sterol Regulatory Element Binding (SREBP) (AID 2282962). The conditions noted are these: HepG2 Attagene cis-factorial SREBP reporter, mRNA; actives raise or lower the signal. The procedure, abridged: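 HepG2 cells transiently transfected with multiplexed cis-promoter reporter units sensing endogenous transcription factors; reporter mRNA measured 24 h after dosing by RT-PCR, 6-FAM labeling, HpaI digestion and capillary electrophoresis. Bidirectional fit versus DMSO.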

Assay [7] concerns the target Signal transducer and activator of transcription 3 (Homo sapiens) (UniProt P40763). In words: ATG_STAT3_CIS: Attagene CIS-FACTORIAL HepG2 Assay for human Signal Transducer and Activator of Transcription 3 (STAT3) (AID 2282963). To be noted: HepG2, Attagene cis-factorial STAT3 reporter transcription; actives raise or lower the signal. In short, it runs like this:
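Endogenous STAT3-responsive cis-element activity was read in transiently transfected HepG2 cells after 24 h treatment. Reporter transcripts were quantified via RT-PCR and capillary electrophoresis, with DMSO as negative control and bidirectional curve fitting.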

A short description of assay [8]: ATG_TA_CIS: Attagene CIS-FACTORIAL HepG2 Assay for human TA Basal Promoter (AID 2282964). To be noted: HepG2 Attagene CIS-factorial TA basal promoter reporter; actives raise or lower the signal. In short, it runs like this: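 Background-control readout: TA basal promoter reporter mRNA, fitted in both directions relative to DMSO. Measured by RT-PCR and capillary electrophoresis 24 hours after treating HepG2 human liver cells transiently carrying multiplexed cis-regulated reporter constructs.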

The nature of assay [9]: ATG_RORE_CIS: Attagene CIS-FACTORIAL HepG2 Assay for human RAR-related Orphan Receptor Element (RORE) (AID 2282959). To be noted: HepG2 Attagene cis-factorial RORE reporter, mRNA; actives raise or lower the signal. In short, it runs like this:
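Transiently transfected HepG2 reporter cells were treated 24 h. Reporter transcripts were detected by RT-PCR and capillary electrophoresis, with bidirectional fitting against DMSO.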

The nature of assay [10]: ATG_PPRE_CIS: Attagene CIS-FACTORIAL HepG2 Assay for human Peroxisome Proliferator-activated Response Element (PPRE) (AID 2282958). To be noted: HepG2 PPRE cis-element reporter, Attagene transcription factor profiling; actives raise or lower the signal. In short, it runs like this:
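Measured endpoint: PPRE-controlled reporter mRNA, detected by RT-PCR and capillary electrophoresis fluorescence, from transiently transfected HepG2 cells 24 h after dosing. Curves fitted in both directions using DMSO baseline.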

Values joined by “and” are separate entries in the source; they are usually repeats but may differ in a detail not shown here. Equal values may be shown once. Some compounds were tested as several samples or in several runs, with calls that do not always agree. Active and inactive are the calls of the source. Rule for the calls: active = hit-call score of the fitted dose curve at least 0.9, where 1 is the maximum; inactive = score below 0.9.

Chain of Paired box protein Pax-6 (Homo sapiens) (P26367 whole entry, looked up): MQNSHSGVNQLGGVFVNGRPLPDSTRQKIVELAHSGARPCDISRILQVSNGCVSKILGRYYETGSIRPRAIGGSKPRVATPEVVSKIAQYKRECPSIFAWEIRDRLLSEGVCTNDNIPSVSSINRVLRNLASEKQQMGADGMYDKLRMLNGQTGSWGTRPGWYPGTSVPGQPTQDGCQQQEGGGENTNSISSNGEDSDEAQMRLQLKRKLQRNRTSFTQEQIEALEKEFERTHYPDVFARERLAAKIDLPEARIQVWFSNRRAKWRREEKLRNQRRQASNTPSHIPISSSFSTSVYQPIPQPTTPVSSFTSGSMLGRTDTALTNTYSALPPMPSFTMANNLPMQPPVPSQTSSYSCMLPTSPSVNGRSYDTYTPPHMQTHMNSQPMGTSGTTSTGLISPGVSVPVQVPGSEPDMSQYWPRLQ
Chain of Transcription factor Sp1 (Homo sapiens) (P08047 whole entry, looked up, the tested form may be a part): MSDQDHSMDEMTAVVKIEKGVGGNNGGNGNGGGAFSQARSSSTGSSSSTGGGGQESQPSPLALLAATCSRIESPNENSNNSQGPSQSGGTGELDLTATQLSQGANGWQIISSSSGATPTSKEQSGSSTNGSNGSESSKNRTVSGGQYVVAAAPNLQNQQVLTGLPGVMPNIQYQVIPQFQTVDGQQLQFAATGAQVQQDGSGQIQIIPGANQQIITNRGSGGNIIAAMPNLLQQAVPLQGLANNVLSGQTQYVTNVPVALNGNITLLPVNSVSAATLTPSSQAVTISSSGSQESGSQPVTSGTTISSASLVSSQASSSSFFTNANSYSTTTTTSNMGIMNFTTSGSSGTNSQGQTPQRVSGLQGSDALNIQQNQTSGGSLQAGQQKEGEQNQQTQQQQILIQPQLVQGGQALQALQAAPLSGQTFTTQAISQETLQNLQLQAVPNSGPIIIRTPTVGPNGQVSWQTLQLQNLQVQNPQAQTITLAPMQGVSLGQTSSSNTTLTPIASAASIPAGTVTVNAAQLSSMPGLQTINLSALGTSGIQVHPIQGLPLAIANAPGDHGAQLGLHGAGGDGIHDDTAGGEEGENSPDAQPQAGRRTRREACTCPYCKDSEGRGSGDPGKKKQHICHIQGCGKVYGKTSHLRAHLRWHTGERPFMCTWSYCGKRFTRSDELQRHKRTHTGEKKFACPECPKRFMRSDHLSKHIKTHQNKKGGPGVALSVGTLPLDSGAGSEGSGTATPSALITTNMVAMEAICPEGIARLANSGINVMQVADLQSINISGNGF
Chain of Signal transducer and activator of transcription 3 (Homo sapiens) (P40763 whole entry, looked up): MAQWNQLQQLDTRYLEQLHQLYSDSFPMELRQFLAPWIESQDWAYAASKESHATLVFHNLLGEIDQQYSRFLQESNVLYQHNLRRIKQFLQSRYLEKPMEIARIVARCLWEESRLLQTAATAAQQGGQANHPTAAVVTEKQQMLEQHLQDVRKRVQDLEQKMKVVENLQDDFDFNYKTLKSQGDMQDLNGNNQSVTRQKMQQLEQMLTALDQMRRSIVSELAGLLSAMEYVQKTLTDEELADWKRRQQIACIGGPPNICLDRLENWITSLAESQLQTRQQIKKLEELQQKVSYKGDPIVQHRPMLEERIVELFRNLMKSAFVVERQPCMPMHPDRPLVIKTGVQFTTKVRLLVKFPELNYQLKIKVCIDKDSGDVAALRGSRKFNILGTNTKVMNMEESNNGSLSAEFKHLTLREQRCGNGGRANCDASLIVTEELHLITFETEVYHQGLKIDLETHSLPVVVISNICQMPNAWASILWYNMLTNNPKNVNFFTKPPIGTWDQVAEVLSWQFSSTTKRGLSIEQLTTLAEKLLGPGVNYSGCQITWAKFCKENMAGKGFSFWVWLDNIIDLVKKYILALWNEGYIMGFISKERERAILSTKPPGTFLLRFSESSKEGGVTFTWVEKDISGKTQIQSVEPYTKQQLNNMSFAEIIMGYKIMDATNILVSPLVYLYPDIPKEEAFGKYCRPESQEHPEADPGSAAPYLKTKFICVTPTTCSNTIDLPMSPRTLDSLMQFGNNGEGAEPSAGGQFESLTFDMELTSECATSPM

`CC[C@H](C)[C@H]1O[C@]2(C=C[C@@H]1C)C[C@@H]1C[C@@H](C/C=C(\C)[C@@H](O[C@H]3C[C@H](OC)[C@@H](O[C@H]4C[C@H](OC)[C@@H](O)[C@H](C)O4)[C@H](C)O3)[C@@H](C)/C=C/C=C3\CO[C@@H]4[C@H](O)C(C)=C[C@@H](C(=O)O1)[C@]34O)O2` (tested in a mixture with another compound): the outcome in [1], in [2], in assay [4], in assay [5], in assay [6] and in [7] was inactive. Moreover, the molecule was called inactive in [8]. Also, in assay [3], the AC50 was 1.75 µM (active).

In the case of `O=S(=O)(O)C(F)(F)C(F)(F)C(F)(F)C(F)(F)C(F)(F)C(F)(F)C(F)(F)C(F)(F)F`, the outcome in assay [2], in [9], in assay [4], in assay [5], in assay [6] and in [7] was inactive. For the same molecule, in assay [8], the molecule was classed as inactive. For the same molecule, the AC50 in assay [9] is 133 µM (active); in assay [4] it was 52.8 µM (active); in assay [5] it was 26.5 µM (active) and 53.3 µM (active); in assay [6], 68.7 µM (active); in assay [8], 55.9 µM (active).

As to `O=S1OCC2C(CO1)C1(Cl)C(Cl)=C(Cl)C2(Cl)C1(Cl)Cl` (configuration not stated), the outcome in [1], in assay [2], in assay [9], in [4], in [5] and in assay [6] was inactive. Further, the result in assay [7] and in [8] was inactive. Moreover, the AC50 in assay [3] was 1.47 µM (active).

For the molecule `C[C@H]1[C@H](c2ccc(Cl)cc2)SC(=O)N1C(=O)NC1CCCCC1`, the AC50 in [1] is 27.2 µM (active); in assay [3], 1.93 µM (active); in assay [9] it was 17.5 µM (active). Further, the molecule was classed as inactive in [2], in assay [4], in [5], in assay [6], in assay [7] and in [8].

For the molecule `CC(C)OC(=O)Nc1cccc(Cl)c1`, the call in [2], in assay [9], in assay [4], in [5], in assay [6] and in [7] was inactive. Moreover, in [8], the call was inactive. Also, the concentration at half-maximal activity (AC50) in [3] was 15.5 µM (active); in assay [10] it was 47.1 µM (active).

In the case of `COC(=O)c1ccccc1S(=O)(=O)NC(=O)Nc1nc(C)nc(OC)n1`, the molecule was called inactive in assay [2], in assay [3], in assay [4], in assay [5], in assay [6] and in assay [7]. Also, in assay [8], the outcome was inactive.

Take `CCC(C)(NC(=O)c1cc(Cl)c(C)c(Cl)c1)C(=O)CCl` (configuration not stated): the outcome in [1], in assay [2], in assay [10], in [9], in [4] and in assay [5] was inactive. Also, the result in assay [6], in assay [7] and in [8] was inactive. For the same molecule, the AC50 in assay [3] is 1.58 µM (active).

As for `O=C(O)C(F)(F)C(F)(F)C(F)(F)C(F)(F)C(F)(F)C(F)(F)C(F)(F)F`, the outcome in assay [2], in [3], in assay [4], in [5], in [6] and in assay [7] was inactive. The molecule was called inactive in assay [8]. Moreover, the half-maximal activity concentration (AC50) in [3] is 34.1 µM (active) and 41 µM (active) and 41.5 µM (active).

For the molecule `Cc1[nH]c(=O)n(C(C)(C)C)c(=O)c1Cl`, the AC50 was 80.8 µM (active) in assay [1] and 50 µM (active) in assay [5]. In addition, the result in assay [2], in assay [3], in assay [9], in [4], in [6] and in assay [7] was inactive. The outcome in assay [8] was inactive.

As to `CCC(C)Nc1c([N+](=O)[O-])cc(C(C)(C)C)cc1[N+](=O)[O-]` (configuration not stated), the molecule was called inactive in [2], in assay [10], in assay [4], in assay [5], in assay [6] and in assay [7]. Also, the result in assay [8] was inactive. For the same molecule, the AC50 in assay [3] is 3.43 µM (active); in [9] it was 24.1 µM (active).

Consider `O=C(NC(=O)c1c(F)cccc1F)Nc1ccc(OC(F)(F)C(F)OC(F)(F)F)c(Cl)c1` (configuration not stated), for which the outcome in assay [2], in [3], in [9], in assay [4], in [5] and in [6] was inactive. The result in [7] and in assay [8] was inactive. Further, the AC50 in [10] was 20.9 µM (active).

For `CCc1ccc(C(=O)NN(C(=O)c2cc(C)cc(C)c2)C(C)(C)C)cc1`, the result in assay [1], in [2], in assay [10], in assay [9], in assay [4] and in assay [5] was inactive. The call in [6], in assay [7] and in assay [8] was inactive. Also, the AC50 in [3] was 1.28 µM (active).

For the molecule `[2H]C1([2H])[n+]2ccccc2-c2cccc[n+]2C1([2H])[2H]`, the result in [1], in assay [2], in [10], in assay [9], in assay [4] and in assay [5] was inactive. Besides, the molecule was classed as inactive in [7] and in assay [8]. In addition, the values for the AC50 in assay [3] and in [6] were 18.6 µM (active) and 13.3 µM (active), respectively.

For the molecule `C#CCN1C(=O)COc2cc(F)c(N3C(=O)C4=C(CCCC4)C3=O)cc21`, the outcome in assay [1], in assay [2], in [4], in [5], in [6] and in assay [7] was inactive. For the same molecule, the outcome in [8] was inactive. Moreover, the half-maximal activity concentration (AC50) in [3] was 23.8 µM (active); in [10] it was 12.5 µM (active).

In the case of `CNC(=O)/C=C(\C)OP(=O)(OC)OC`, the outcome in [1], in assay [2], in assay [3], in assay [10], in assay [4] and in [5] was inactive. In addition, the molecule was classed as inactive in assay [6], in [7] and in [8].

As a reminder, the AC50 is the concentration giving half of the maximal activity seen.

(Values after PubChem BioAssay (EPA / NIEHS).)
